Here are results for eight compounds from PubChem BioAssay (NCI).

This is part of a sample that, as a whole, favours compounds with a hit. Of some 83,000 tested, about 20% had one in any assay.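 The test compound was applied at a single concentration to cells in 96-well plates for 48 hours, and percent growth was recorded.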 Values without a mark were called inactive. Active and inactive are the calls of the source. How the source made its calls: active means growth percent below 10; inactive means the rest.

Assay in all cases: NCI-60 one-dose screen, 48 h (100 = growth as untreated, 0 = no growth, -100 = all killed)
Holding throughout (details): 10 µM unless noted

For test [1], the system named is NCI-H23 lung.
Test [2] relates to NCI-H226 lung.
The test system of test [3] is NCI-H322M lung.
The test system of test [4] is HOP-62 NSCLC.
Test [5] deals with NCI-H460 lung.
Test [6] concerns NCI-H522 lung.
In test [7] the test system is A549/ATCC NSCLC.
In test [8] the test system is 786-0 renal.
Test [9] deals with COLO 205 colon.
Test [10] concerns DU-145 prostate.
Test [11] concerns K-562 leukemia.
In test [12] the test system is MALME-3M melanoma.
Test [13] deals with MDA-MB-231 breast.
Test [14] has as its system RXF 393 renal.
Test [15] deals with SF-268 CNS.
Test [16] has as its system SF-295 CNS.
For test [17], the system named is SF-539 CNS.
In test [18] the test system is UACC-257 melanoma.
The subject of test [19] is M14 melanoma.

In the case of `COc1cc(Cl)cc(-c2nn(C(=O)NCCN3CCOCC3)cc2-c2ccncc2)c1`, the growth was 84.9% in test [1]; 99.7% in test [2]; 104% in [3]; 56.7% in test [4]; 56.1% in test [5]; 18.3% in [6]. Moreover, the growth in [7] is 60.7%; in [8] it was 61.8%; in test [9] it was 42.3%; in test [10], 86.1%; in test [11] it was 28.1%; in test [12], 70.2%. For the same compound, the growth is 82.1% in [13]; 76.3% in [14]; 80.9% in [15]; 52.7% in test [16]; 68.4% in test [17]; 81.7% in test [18]. For the same compound, the growth in test [19] is 62%.

For `CCN(CCC#N)c1ccccc1`, the growth in [1] was 106%; in [2], 100%; in test [3], 106%; in test [4] it was 101%; in test [5], 107%; in [6] it was 109%. The growth in test [7] was 108%; in test [8], 99.7%; in [9] it was 132%; in test [10] it was 113%; in [12], 100%; in test [13] it was 89.9%. The growth in test [14] is 122%; in test [15], 115%; in test [16], 102%; in test [17], 96.5%; in test [18], 119%; in test [19], 109%.

For `O=C(CC(=O)C(F)(F)C(F)(F)C(F)(F)F)c1cc2ccccc2o1`, the growth in test [1] was 101%; in [2], 99.8%; in test [3], 106%; in test [4], 97.5%; in [5], 110%; in test [6], 108%. Also, the growth in test [7] is 96.1%; in test [8], 98.4%; in test [9], 114%; in [10], 114%; in test [12], 102%; in test [13], 100%. The growth was 116% in test [14]; 111% in [15]; 99.2% in test [16]; 94.1% in test [17]; 100% in test [18]; 106% in [19].

`COc1cccc(/C(C)=N/NC(=O)CSc2nc3ccccc3c(=O)n2CCc2ccc(S(N)(=O)=O)cc2)c1`: the growth in test [1] was 31.6%; in test [2], 89.1%; in test [3] it was 58.2%; in test [4], 35%; in [5], -53.2% (active); in [6], 42.2%. Also, the growth is 15.6% in test [7]; -26.9% (active) in test [8]; 42.9% in test [9]; 18.4% in test [10]; 32% in test [11]; -15.2% (active) in test [12]. In addition, the growth was -25.5% (active) in test [13]; 57.9% in test [14]; 36.1% in test [15]; 44% in test [16]; -18.1% (active) in test [17]; 45.2% in test [18]. Also, the growth in test [19] is 27.3%.

`COc1cc2c(c(OC)c1O)C(=O)C(OC)C(c1ccc(O)c(O)c1)O2` (stereo not given): the growth is 24.7% in test [1]; 16.8% in [2]; 37% in test [3]; 42.3% in [4]; 4.55% (active) in [5]; -11.9% (active) in test [6]. The growth in [7] is 17.7%; in [8] it was 17%; in test [9], 88%; in test [10], 5.45% (active); in test [11] it was 6.8% (active); in test [12] it was 52.2%. The growth in test [13] was -8.18% (active); in [14], 17.1%; in test [15], 24.6%; in test [16], -6.27% (active); in [17], -23% (active); in test [18] it was 69.1%. The growth in test [19] was -3.36% (active).

In the case of `Clc1ccc(-c2nc(-c3cccs3)no2)cc1`, the growth in test [1] was 89.9%; in [2], 97.3%; in test [3] it was 99.4%; in [4], 85.9%; in test [5], 97.4%; in test [6] it was 85.8%. The growth in test [7] is 94.8%; in test [8], 94.5%; in test [9], 109%; in test [10], 97.4%; in [11] it was 101%; in [12], 111%. Further, the growth in test [13] was 84.2%; in test [14], 114%; in test [15], 102%; in test [16] it was 108%; in test [17], 102%; in test [18], 86.4%. The growth in test [19] was 105%.

Take `COC1(OC)C2(Cl)CCC1(Cl)C(Cl)=C2Cl`: the growth in test [1] is 99.4%; in [2], 98.2%; in [3], 100%; in [4], 129%; in test [5], 106%; in test [6] it was 97%. Also, the growth in test [7] was 95.6%; in [8], 102%; in test [9] it was 128%; in test [10], 108%; in test [11], 110%; in test [12], 99.4%. The growth was 106% in test [13]; 107% in test [14]; 106% in [15]; 105% in [16]; 101% in [17]; 93.2% in test [18]. Besides, the growth in [19] is 96.9%.

For the compound `Clc1ccccc1CNc1c2ccccc2nc2ccccc12`, the growth in test [1] was 21.6%; in test [2] it was 38.9%; in test [3], 27%; in test [4], 40.9%; in test [5] it was 8.83% (active); in test [6] it was 28.5%. For the same compound, the growth in test [7] is 19.2%; in [8] it was 24.5%; in test [9] it was 0.525% (active); in [10] it was 31.8%; in test [11] it was 5.33% (active); in test [12], 19%. Besides, the growth in [13] was 29%; in test [14] it was 15%; in test [15], 46.6%; in test [16], 21.7%; in [17], 6.15% (active); in test [18], 44.3%. For the same compound, the growth in test [19] was 18.1%.
